PubChem BioAssay (NCATS)
Records with an inconclusive call do not appear. Values without a mark were called inactive. Calls of active or inactive are those of the source. Calls come from the whole dose curve; as a rule, active = well fitted cell-killing curve with a large enough effect; inconclusive = small, poorly fitted or top-dose-only effect, or effect the other way; inactive = no such curve, though single readings can be large or run the other way.

Assay: Viability qHTS for spleen associated tyrosine kinase inhibitor (SYKi) drug resistant MV4-11 cells (AID 1963824); note: nearly all actives have a fitted effect of over 35% in size
Conditions: SYKi-resistant MV4-11 viability, CellTiter-Glo, 72 h; series mostly up to 45 µM; viability, % of control: at the top concentration
In short: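 CellTiter-Glo luminescence, read 10 min after reagent addition, reports viability after a 72 hr compound exposure. Cells are an MV4-11 line made resistant to SYK inhibition, seeded at 500 per well onto compound-containing plates.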
Potency is the fitted concentration of half-maximal effect.

Row | Compound | viability, % of control | Potency
1 | C[C@]12CCC(=O)C=C1CC[C@@H]1[C@@H]2[C@@H](O)C[C@]2(C)C(=O)CC[C@@H]12 | 92.4% | 
2 | C[C@H]1C(=O)O[C@H]2[C@H](O)[C@]34C5OC(=O)[C@]3(O[C@@H]3OC(=O)[C@H](O)C34[C@H](C(C)(C)C)[C@H]5O)C12O (stereo partly specified) | 104% [at 17.3 µM] | 
3 | C[C@H](CCC(=O)O)C[C@H](C)C[C@H](C)C(=O)/C=C(\O)[C@H](C)C[C@H](C)C/C=C/[C@@H](C)[C@@H](O)[C@@H](C)[C@@H](O)C[C@@H]1CC[C@@](C)([C@H]2CC[C@@](C)([C@@H](C)O)O2)O1 |  | 2.82 µM (active)
4 | CCN1CC2(COC)C3[C@@H](OC)C4C1C3(C1C[C@]3(O)[C@H](OC(=O)c5ccccc5)C1[C@]4(OC(C)=O)[C@@H](O)[C@@H]3OC)[C@H](OC)C[C@H]2O (stereo partly specified) | 103% | 
5 | COCC1OC(=O)c2coc3c2C1(C)C1=C(C3=O)C2CCC(=O)C2(C)CC1O (stereo unspecified) | 82.4% | 
6 | CC(C)(C)NCC(O)c1ccccc1Cl (stereo unspecified) | 88.4% | 
7 | COc1ccc(CN(C(=O)[C@@H](N)Cc2c(C)cc(C(N)=O)cc2C)[C@@H](C)c2ncc(-c3ccccc3)[nH]2)cc1C(=O)O | 82.9% | 
8 | C=CC(C)(O)CC/C=C(\C)C(=O)O[C@H]1[C@H](O)[C@@H](CO)O[C@@H](OC(=O)[C@]23CCC(C)(C)CC2C2=CCC4[C@@]5(C)CC[C@H](O[C@@H]6O[C@H](CO[C@@H]7OC[C@H](O)[C@H](O)[C@H]7O[C@@H]7OC[C@@H](O)[C@H](O)[C@H]7O)[C@@H](O)[C@H](O)[C@H]6O)C(C)(C)C5CC[C@@]4(C)[C@]2(C)CC3)[C@@H]1OC1OC(C)C(O[C@@H]2OC[C@@H](O)[C@H](O[C@@H]3OC[C@@H](O)[C@H](O)[C@H]3O)[C@H]2O)C(O)C1O (stereo partly specified) | 77.8% [at 9.25 µM] | 
9 | COc1cc2cc(c1Cl)N(C)C(=O)C[C@H](OC(=O)C(C)C)[C@]1(C)O[C@@H]1[C@H](C)[C@@H]1C[C@@](O)(NC(=O)O1)[C@H](OC)/C=C/C=C(\C)C2 | 2.17% | 
10 | CCc1[nH]c2ccc(OC)cc2c1CCN(C)C | 69.4% | 
11 | CC(=O)O[C@@H]1CC2C(C)(C)C(=O)C=C[C@]2(C)C2CC[C@]3(C)C(=CC(=O)O[C@H]3c3ccoc3)[C@@]21C (stereo partly specified) |  | 13 µM (active)
